Measurements as given in PubChem BioAssay.
The source made the active and inactive calls.

Columns and labels:
[1] = anti-His antibody binders, primary screen, artefact control for SMM control protein annotation, biochemical, small-molecule microarray, 635 nm fluorescence (AID 1128); settings: anti-His Alexa647 antibody binding, higher = more signal;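 also: score merges feature fluorescence with signal-to-noise for each printed compound spot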
[2] = tested on: Human papillomavirus type 1a E7 protein (residues 1-88); assay: HPV1a E7 small-molecule binders, primary screen, biochemical, small-molecule microarray, residues 1-88, 635 nm (AID 1129); settings: small-molecule microarray binding, fluorescence 635 nm; higher = more signal
[3] = molecular target: Focal adhesion kinase 1 (Homo sapiens) (UniProt Q05397); assay: small-molecule microarray binders of FAK, primary screen, biochemical, 635/667 nm fluorescence, BSA, DTT (AID 1130); settings: PTK2 binding, 635 nm fluorescence, higher = more signal;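 also: composite of spot emission at 667 nm and signal to noise over triplicate slides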
[4] = tested on: Fibrinogen (Alexa647-labelled); assay: fibrinogen binders on compound microarrays, profiling panel, artefact control for SMM control-protein annotation, biochemical, small-molecule microarray, 635/667 nm fluorescence (AID 1131); settings: fibrinogen-A647 binding fluorescence, higher = more signal;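 also: z-score merges 667 nm fluorescence with per-spot signal-to-noise over triplicate slides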
[5] = molecular target: Follistatin (Homo sapiens) (UniProt P19883); assay: follistatin binders on small-molecule microarrays, primary screen, biochemical, small-molecule microarray, 635/667 nm fluorescence (AID 1132); settings: FST binding, 635 nm fluorescence, higher = more signal
[6] = molecular target: Fibroblast growth factor 2 (Homo sapiens) (UniProt P09038); assay: FGF2 binders on small-molecule microarrays, primary screen, biochemical, small-molecule microarray, 635/667 nm fluorescence (AID 1133); settings: small-molecule microarray binding, FGF2, fluorescence 635/667; higher = more signal
[7] = mitochondrial membrane potential change in A549 cells, profiling panel, cell-based, JC-1 fluorescence, basal, 24 h, 100 nL (AID 1138); settings: higher = more signal;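 also: A549 lung adenocarcinoma cells under basal conditions with no added stimulus; test concentration not given here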
Lefty1 = Lefty1 binders on small-molecule microarrays, primary screen, biochemical, small-molecule microarray, 635/667 nm fluorescence (AID 1139); settings: small-molecule microarray binding, fluorescence 635/667; higher = more signal
[8] = tested on: wheat germ agglutinin (Triticum aestivum), Alexa647-labelled; assay: wheat germ agglutinin binders on compound microarrays, profiling panel, artefact control for SMM control-protein annotation, biochemical, small-molecule microarray, 635/667 nm fluorescence (AID 1140); settings: WGA-A647 binding, 635 nm fluorescence, higher = more signal;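 also: score merges 667 nm feature emission with signal to noise over triplicate slides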
[9] = molecular target: Luciferin 4-monooxygenase (Photinus pyralis) (UniProt P08659); assay: firefly luciferase enzyme inhibitors, primary screen, biochemical, luminescence, purified enzyme, 2006 set (AID 1141); settings: SteadyGlo luminescence, 30 min, higher = more signal, called active from +8 up or from −8 down;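 also: cell-free assay with purified firefly luciferase at 100 ng per well in PBS; test concentration not given here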
Sequence of Luciferin 4-monooxygenase (Photinus pyralis) (P08659 whole entry, looked up): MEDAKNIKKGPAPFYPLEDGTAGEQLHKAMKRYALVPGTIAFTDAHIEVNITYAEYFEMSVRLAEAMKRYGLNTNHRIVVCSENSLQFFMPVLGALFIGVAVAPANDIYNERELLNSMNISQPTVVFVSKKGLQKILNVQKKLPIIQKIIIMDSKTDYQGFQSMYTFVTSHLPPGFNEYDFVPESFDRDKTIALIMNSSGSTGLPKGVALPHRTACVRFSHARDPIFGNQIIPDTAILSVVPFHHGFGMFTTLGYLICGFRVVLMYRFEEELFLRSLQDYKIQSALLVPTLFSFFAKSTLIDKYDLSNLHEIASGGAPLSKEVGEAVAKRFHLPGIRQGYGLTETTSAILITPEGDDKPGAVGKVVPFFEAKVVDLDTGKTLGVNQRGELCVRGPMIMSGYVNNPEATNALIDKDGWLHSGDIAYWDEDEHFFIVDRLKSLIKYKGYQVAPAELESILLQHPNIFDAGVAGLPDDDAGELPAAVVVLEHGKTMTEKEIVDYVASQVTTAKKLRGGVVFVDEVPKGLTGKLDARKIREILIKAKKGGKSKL

Sequence of Fibroblast growth factor 2 (Homo sapiens) (P09038 whole entry, looked up): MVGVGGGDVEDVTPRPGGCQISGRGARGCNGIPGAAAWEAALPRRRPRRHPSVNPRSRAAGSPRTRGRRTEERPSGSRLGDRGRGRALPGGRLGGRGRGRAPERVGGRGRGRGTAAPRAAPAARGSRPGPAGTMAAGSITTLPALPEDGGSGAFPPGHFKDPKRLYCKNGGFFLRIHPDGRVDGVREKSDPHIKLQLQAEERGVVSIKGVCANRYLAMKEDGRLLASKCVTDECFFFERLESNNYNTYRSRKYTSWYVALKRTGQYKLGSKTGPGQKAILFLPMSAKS
Sequence of Focal adhesion kinase 1 (Homo sapiens) (Q05397 whole entry, looked up): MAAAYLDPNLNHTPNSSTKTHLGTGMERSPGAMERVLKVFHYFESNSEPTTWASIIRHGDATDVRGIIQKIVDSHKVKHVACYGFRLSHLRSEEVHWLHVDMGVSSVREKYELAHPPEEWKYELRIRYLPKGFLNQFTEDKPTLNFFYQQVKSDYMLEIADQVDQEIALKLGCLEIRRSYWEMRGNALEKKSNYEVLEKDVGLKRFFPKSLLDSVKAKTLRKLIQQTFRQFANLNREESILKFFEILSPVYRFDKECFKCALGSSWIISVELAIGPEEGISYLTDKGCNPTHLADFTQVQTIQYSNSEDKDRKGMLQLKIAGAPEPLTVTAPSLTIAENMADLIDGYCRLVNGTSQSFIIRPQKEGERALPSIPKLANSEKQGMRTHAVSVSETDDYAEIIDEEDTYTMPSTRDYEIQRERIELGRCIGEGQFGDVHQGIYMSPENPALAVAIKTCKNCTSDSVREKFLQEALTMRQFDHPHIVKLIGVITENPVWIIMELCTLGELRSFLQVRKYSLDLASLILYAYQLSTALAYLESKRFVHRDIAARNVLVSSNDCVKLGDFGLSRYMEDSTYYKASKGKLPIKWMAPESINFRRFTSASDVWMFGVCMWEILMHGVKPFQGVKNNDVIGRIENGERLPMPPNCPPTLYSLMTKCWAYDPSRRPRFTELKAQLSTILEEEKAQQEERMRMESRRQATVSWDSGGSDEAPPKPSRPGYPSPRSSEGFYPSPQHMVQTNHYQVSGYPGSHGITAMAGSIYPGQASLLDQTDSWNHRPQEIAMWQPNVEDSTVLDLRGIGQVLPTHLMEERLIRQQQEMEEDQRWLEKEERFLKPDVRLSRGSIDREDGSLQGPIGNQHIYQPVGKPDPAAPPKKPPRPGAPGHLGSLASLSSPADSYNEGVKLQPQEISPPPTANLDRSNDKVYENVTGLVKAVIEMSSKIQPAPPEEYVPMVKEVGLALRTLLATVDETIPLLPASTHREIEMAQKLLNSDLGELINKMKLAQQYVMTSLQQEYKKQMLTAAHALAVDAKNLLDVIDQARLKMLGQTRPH
Sequence of Follistatin (Homo sapiens) (P19883 whole entry, looked up): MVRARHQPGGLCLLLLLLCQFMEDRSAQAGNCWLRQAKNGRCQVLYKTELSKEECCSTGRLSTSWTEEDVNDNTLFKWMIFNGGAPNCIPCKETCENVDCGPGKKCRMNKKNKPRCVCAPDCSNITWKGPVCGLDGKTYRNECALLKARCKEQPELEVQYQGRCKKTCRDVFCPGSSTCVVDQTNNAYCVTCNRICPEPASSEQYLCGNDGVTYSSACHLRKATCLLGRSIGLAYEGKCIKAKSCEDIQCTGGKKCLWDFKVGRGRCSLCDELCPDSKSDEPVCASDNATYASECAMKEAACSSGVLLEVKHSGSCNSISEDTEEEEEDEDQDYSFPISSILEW

SMILES | composite z-score [1] | composite z-score [2] | composite z-score [3] | composite z-score [4] | composite z-score [5] | composite z-score [6] | z-score [7] | composite z-score (Lefty1) | composite z-score [8] | z-score [9]
COC(=O)[C@@]1(Cc2ccccc2)[C@H]2c3cc(C(=O)N(C)C)n(Cc4c(-c5ccccc5)noc4C)c3C[C@H]2CN1C(=O)c1ccccc1 | 2.29 | 1.22 | 1.21 | 0.968 | 0.212 | -0.533 | 0.582 | -0.579 | 1.17 | 1.49 (inactive)
[N-]=[N+]=NCc1ccccc1C[C@@]1(C(=O)NCC(O)CO)N=C(c2ccc(OCCCO)cc2)O[C@@H]1c1ccccc1CN=[N+]=[N-] (stereo not given in full) | -0.0645 | 1.23 | 0.919 | 0.971 | 1.28 | 1.6 | 0.16 | -0.83 | 0.91 | 0.782 (inactive)
O=c1cccc(CCc2ccccc2)o1 | 1.24 | 0.741 | 0.675 | -0.229 | 0.641 | 0.257 | 0.426 | 0.593 | 0.211 | 0.0302 (inactive)
C=CCC(OC(C)=O)[C@@H]1[C@@H](N(Cc2ccc(-c3ccccc3)cc2)C(=O)Cc2ccc(OC)cc2)c2cc(OCCCO)ccc2N1C(=O)c1ccc2ccccc2n1 (stereo not given in full) | 0.009 | 0.0656 | 0.0569 | 0.534 | 0.45 | 0.635 | 1.34 | 0.221 | 0.22 | -0.592 (inactive)
O=C1O[C@H](c2ccccc2)[C@H](c2ccccc2)N2[C@H]1[C@@H](C(=O)O)[C@]1(C(=O)Nc3ccc(C#CC4(O)CCCCCC4)cc31)[C@H]2c1ccc(OCCO)cc1 | 1.5 | 1.25 | 0.115 | 0.979 | 0.196 | -0.333 | -1.42 | 0.473 | 0.942 | -2.75 (inactive)
O=C1[C@]2(CO)C=C(Br)[C@@H](C[C@@H]2c2ccccc2)[C@@]12CO2 | 0.123 | -0.769 | -0.0687 | 0.262 | 0.518 | 0.118 | 0.116 | 0.748 | 0.492 | 0.969 (inactive)
NCCCCCCNC(=O)[C@H]1C[C@H]2C(=O)NCC(=O)N2[C@H]1c1cccc(OCCO)c1 | 0.869 | 0.858 | 0.215 | 0.794 | 1.24 | 1.55 | 1.85 | 1.04 | 1.08 | -1.7 (inactive)
[N-]=[N+]=NCc1ccccc1[C@H]1OC(c2ccc(OCCCO)cc2)=N[C@@]1(CCS(=O)(=O)c1ccccc1)C(=O)N1CCOCC1 | 0.997 | 0.871 | 0.176 | 1.04 | 1.31 | 1.01 | -0.988 | -0.0664 | 1.35 | -1.26 (inactive)
O=C1N(CCS(=O)(=O)c2ccccc2)Cc2ccccc2C[C@]12N=C(c1ccc(OCCCO)cc1)O[C@@H]2c1ccccc1 | 2.51 | 1.08 | 0.342 | 0.356 | 1.5 | 1.91 | 0.685 | 0.557 | 1.13 | -1 (inactive)
CCCCCN1CC=CC23O[C@@H]4C=CCOC(=O)[C@@H]4[C@H]2C(=O)N(CCCO)[C@@H]3C1=O (stereo not given in full) | 1.5 | 0.789 | 0.532 | -1.05 | 0.105 | -0.128 | -0.483 | 0.632 | -0.895 | -0.0247 (inactive)
CCC(CC)C(O)C1C=CC2C(=O)N(c3ccccc3)C(=O)C2N1Nc1ccc(C#N)cc1 (stereo not given) | 1.74 | 1.27 | 0.813 | 0.991 | 0.816 | -0.177 | -0.111 | 0.0695 | 1.21 | -0.27 (inactive)
COC(=O)[C@@]1(Cc2ccccc2)[C@H]2c3cc(C(=O)N(C)C)n(Cc4cc(C)n(C)n4)c3C[C@H]2CN1C(=O)c1ccccc1 | 1.95 | 1.13 | 0.57 | -0.103 | 0.229 | -0.768 | -0.127 | -0.169 | 0.889 | 0.887 (inactive)
CN1C=C(C(=O)OCCS(C)(=O)=O)C(C(=O)OCCS(C)(=O)=O)=CC(CCCO)=CC1C1CC1 (stereo not given) | 0.464 | -0.202 | 0.686 | 0.901 | 0.186 | -0.275 | 0.664 | 0.889 | 0.288 | -0.0115 (inactive)
COCCCNC(=O)[C@@]1(c2ccc([N+](=O)[O-])cc2)CC(=O)N(CC23CC4CC(CC(C4)C2)C3)[C@@H]1c1ccc(CO)cc1 | 0.344 | 1.18 | 0.745 | 0.799 | 1.27 | 1.62 | 0.846 | 0.983 | 0.203 | 0.183 (inactive)
Cc1ccc(S[C@]2(C(=O)NCc3ccccc3)CC(=O)N(Cc3ccccc3Cl)[C@@H]2c2ccc(CO)cc2I)cc1 | 2.92 | -0.162 | -0.0602 | 0.999 | 0.0508 | -0.871 | 0.00439 | -0.366 | 0.947 | 0.831 (inactive)
O=C1c2ccccc2[C@@]2(Cc3ccccc3N(Cc3ccccc3)C2=O)[C@H](c2ccc(CO)cc2)N1C1CCCCC1 | 0.386 | 0.174 | 0.117 | -0.0673 | 1.02 | 0.736 | -0.191 | 0.483 | 0.0291 | 0.378 (inactive)
C=CCNC(=O)[C@@H]1[C@H]2C(=O)O[C@H](c3ccccc3)[C@H](c3ccccc3)N2[C@H](c2ccc(OCCO)cc2)[C@@]12C(=O)Nc1ccccc12 | 0.797 | 1.22 | 0.102 | 0.934 | 1.1 | 0.516 | 0.253 | 1.03 | 0.496 | -8.15 (active)
O=C/C=C/c1ccc2c(c1)OCO2 | 1.33 | 0.128 | 0.247 | -0.696 | 0.952 | 0.398 | 0.231 | 0.401 | -0.273 | -1.04 (inactive)
NC(=O)NCC#Cc1ccc2c(c1)[C@]1(C(=O)N2)[C@H](C(=O)NC[C@H](O)c2ccccc2)[C@H]2C(=O)O[C@H](c3ccccc3)[C@H](c3ccccc3)N2[C@@H]1c1ccc(O)cc1 | 0.489 | 1.17 | 0.58 | 0.673 | 1.17 | 1.21 | -2.34 | 0.595 | 1.09 | -0.0138 (inactive)
CC(C)c1ccc(NN2C(C(O)c3ccc(N(C)C)cc3)C=CC3C(=O)N(c4ccccc4)C(=O)C32)cc1 (stereo not given) | 0.435 | 1.24 | 0.0061 | 0.96 | 1.25 | -0.321 | 0.594 | 0.273 | 0.923 | -0.943 (inactive)
O=C1C2C=CC(C(O)c3ccc(B(O)O)cc3)N(Nc3ccccc3)C2C(=O)N1c1ccccc1 (stereo not given) | 0.56 | -0.935 | 1.44 | -0.0877 | 0.0669 | -0.581 | -1.4 | -0.698 | -0.0504 | -0.331 (inactive)
COCCOC(=O)N1C(=O)[C@@]2(c3cc(C#CCC(C(=O)OC)C(=O)OC)ccc31)[C@H](c1ccccc1OCCO)N1[C@H](c3ccccc3)[C@H](c3ccccc3)OC(=O)[C@H]1[C@@H]2C(=O)N1CCc2cc(OC)c(OC)cc2C1 | 0.89 | 1.19 | 1.33 | 0.938 | 1.41 | 1.49 | -0.978 | 1.47 | 0.784 | -0.882 (inactive)
COC(=O)C(CC#Cc1ccc2c(c1)[C@]1(C(=O)N2)[C@H](c2ccc(OCCO)cc2)N2[C@H](c3ccccc3)[C@H](c3ccccc3)OC(=O)[C@H]2[C@@H]1C(=O)NC[C@H](O)c1ccccc1)C(=O)OC | 1.06 | 1.23 | 0.751 | 0.849 | 0.966 | 0.387 | -0.816 | 0.346 | 1.16 | -1.67 (inactive)
CCOC(=O)C1=CC[C@@H](c2ccccc2Cl)N(S(=O)(=O)c2ccc(C)cc2)C1 | 1.15 | 1.18 | 1.29 | 0.838 | 0.37 | 0.163 | 2.73 | -0.612 | 0.91 | 0.614 (inactive)
C=CC[C@]1(C(=O)N2CCOCC2)N=C(c2ccc(OCCCO)cc2)O[C@H]1c1ccccc1 | 1.69 | 1.22 | 0.602 | 0.866 | 0.401 | 0.12 | 0.409 | -0.781 | 1.28 | 1.25 (inactive)
